From PubChem
The list is not random: actives were taken first. Their share in the collection is about 4.2%.
GDH-TPI inh: GDH-TPI coupled enzyme inhibition counter-screen. GDH-TPI coupled enzyme counterscreen, NADH absorbance. inhibition, % at 4.8 µM. 1.2% of 360,000 active. AID 588335
Mtb bLac sens: beta-lactam sensitization of Mtb H37Rv | M. tuberculosis H37Rv growth with meropenem, percent inhibition | inhibition, % at 25 µM | 0.27% of 330,000 active | AID 434955; call rule not given here;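 further: growth measured after seven days incubation then overnight dye step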
FBA Mtb inh: Mtb fructose-bisphosphate aldolase inhibition. P9WQA3. inhibition, % at 1 µM. 2.3% of 360,000 active. purified M. tuberculosis FBA, fluorescence read-out; in the data active means inhibition above about 27%
Target sequence (P9WQA3 whole entry, looked up): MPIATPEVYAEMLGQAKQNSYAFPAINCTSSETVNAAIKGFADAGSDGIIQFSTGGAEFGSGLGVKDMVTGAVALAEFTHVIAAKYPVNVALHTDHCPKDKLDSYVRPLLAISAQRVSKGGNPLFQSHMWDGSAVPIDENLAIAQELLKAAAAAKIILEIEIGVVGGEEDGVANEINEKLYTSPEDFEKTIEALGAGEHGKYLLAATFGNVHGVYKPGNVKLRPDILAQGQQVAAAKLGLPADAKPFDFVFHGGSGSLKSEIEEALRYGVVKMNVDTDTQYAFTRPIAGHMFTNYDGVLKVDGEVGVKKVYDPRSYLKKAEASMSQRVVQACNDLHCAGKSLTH
RecA splice inh: inhibitors of M. tuberculosis RecA intein splicing. cell-free RecA intein splicing, fluorescence. inhibition, % (test concentration not listed). 0.75% of 290,000 active; in the data active means inhibition above about 30%; inconclusive means no clear call, values can overlap the other calls
CCHF vOTU inh: CCHFV vOTU protease inhibition; Pep-AMC fluorescence; inhibition, % at 11.5 µM; 0.55% of 370,000 active; AID 651958
A number is an active result; - = inactive; ? = inconclusive; . = not tested or not shown; + = active, no number. Unless noted, no stated cut-off is given here; in the data, active means inhibition above about 30%; inactive means the rest.

SMILES | GDH-TPI inh | Mtb bLac sens | FBA Mtb inh | RecA splice inh | CCHF vOTU inh
COc1ccc(CN2C(=O)N3Cc4ccccc4C3CS2(=O)=O)cc1 (stereo not given) | . | . | . | . | -
COP(=O)(OC)c1nc(-c2cccc3ccccc23)oc1NCc1ccccc1 | - | - | 191.9 | - | -
Cc1cc(Cl)n2ncc(-c3ccccc3)c2n1 | - | - | - | - | -
CCOc1ccccc1-n1cnc2cc(C(=O)NCc3ccco3)ccc21 | - | - | - | - | -
COC(=O)[C@]12C[C@H](CC(=O)N3CCC(c4ccccc4)CC3)C(=O)N(Cc3ccco3)C1=C[C@H](C(C)(C)C)O[C@@H]2C | . | . | . | . | -
CCCCOc1ccc(C(=O)NC2CCCCN(Cc3cccc(Cl)c3)C2=O)cc1 (stereo not given) | . | . | . | . | -
CC(=O)Nc1ccc2ccc3cccc4ccc1c2c34 | 33.6 | - | - | - | -
COc1c2ccc(C(=O)NCCCCc3ccccc3)cc2nn1C | - | - | - | - | -
O=C(CSc1nnc(-c2cccc(Cl)c2)n1Cc1ccco1)Nc1ccc2c(c1)OCO2 | . | . | . | . | -
CC1Oc2ccccc2C=C1/C=N\NC(=O)c1cccnc1 (stereo not given) | 47.6 | - | - | - | -
O=C1c2ccccc2NC(c2cccc([N+](=O)[O-])c2)N1CCc1ccccc1 (stereo not given) | - | - | - | - | -
Cc1cc(C)nc(N/N=C/C=C/c2ccccc2)n1 | 34 | - | - | - | -
O=C(c1ccc(F)cc1)c1cc2ccc(O)cc2oc1=O | - | - | - | - | -
CCN1c2ccccc2-c2nc3ccccc3n2C1c1ccncc1 (stereo not given) | - | - | - | - | -
Brc1cc2c(cc1/C=N/Nc1nc(N3CCCC3)nc(N3CCOCC3)n1)OCO2 | 32 | - | - | - | -
Cc1ccc(-c2cn3cccnc3n2)cc1 | - | - | + | - | -
CCCCN1C(=O)N2CCc3ccccc3C2CS1(=O)=O (stereo not given) | . | . | . | . | -
Nc1[nH]c(C(=O)c2ccc(Br)cc2)c(-c2ccccc2)c1C(=O)NCCc1c[nH]c2ccccc12 | . | . | . | . | -
CC(=O)c1ccc2noc(-c3ccccc3)c2c1 | - | - | - | . | -
Cc1ccc(S(=O)(=O)NC2=C(N3CCN(Cc4ccccc4)CC3)C(=O)c3ccccc3C2=O)cc1 | - | - | - | - | -
COC(=O)C1=C(C)N(C)C(=NCC2CC2)NC1CCc1ccccc1 (stereo not given) | . | . | . | . | -
COc1ccc(/C=N/Nc2cc(=O)n(C)c(=O)n2C)cc1OC | 34 | - | - | - | -
COc1ccc(/C(C#N)=C/c2ccccn2)cc1 | 31.9 | - | - | - | -
CCCc1cc(=O)oc2c3c(cc(OCC(=O)NCc4ccccn4)c12)OC(C)(C)CC3 | - | - | 192 | - | -
Cc1cc(C(=O)N/N=C/C=C/c2ccc(Br)cc2)n[nH]1 | 42 | - | - | - | -
SMILES | GDH-TPI inh | Mtb bLac sens | FBA Mtb inh | RecA splice inh | CCHF vOTU inh
C#CCNC(=O)C[C@H]1C[C@@]2(C(=O)OC)C(=C[C@H](COCc3ccccc3)O[C@@H]2C)N(Cc2ccco2)C1=O | . | . | . | . | -
COc1ccc(/C=N/NC(=O)c2cccc(NC(=O)c3ccccc3Cl)c2)c(OC)c1 | 31.1 | - | - | - | -
Cc1cc2c(c(=O)o1)[C@@]1(C(=O)N(C)c3cc(Br)ccc31)C1=C(CCCC1=O)O2 | . | . | . | . | -
Cc1ccc(S(=O)(=O)n2ccc(-c3c(-c4ccccc4)noc3C)n2)cc1 | . | . | . | . | -
COCCn1c(C)cc2c(c1=O)C(c1ccco1)C(C#N)=C(N)O2 (stereo not given) | - | - | 49.3 | - | -
CSc1ccc(Oc2cccc3c2S(=O)(=O)N(C2CC2)C[C@@H](COCc2ccccc2)O3)cc1C | . | . | . | . | -
S=c1[nH]nc(-c2cc(-c3ccccc3)n[nH]2)n1N=Cc1cccc(Oc2ccccc2)c1 | . | . | . | . | -
CCOc1cc(/C=C2\NC(=O)NC2=O)cc([N+](=O)[O-])c1O | 32 | - | - | - | -
O=C(CCc1c[nH]c2ccccc12)Nc1ccc(Nc2cccnc2)c(Br)c1 | . | . | . | . | -
O=C(NC1CCCCC1)C(c1ccnc2ccccc12)N1CCc2ccccc2C1 (stereo not given) | . | . | - | . | 76.3
CCCCOc1ccc(CSCCNC(=S)Nc2ccccc2)cc1 | - | - | - | - | -
O=C(CN1CCc2ccccc2C1)Nc1ccc(OC(F)(F)F)cc1 | - | - | - | - | -
CCOC(=O)c1sc(=S)n(-c2ccccc2)c1N | 34 | - | - | - | -
Cc1cc(=O)oc2cc(OC(C)C(=O)NCC3CCC(C(=O)O)CC3)ccc12 (stereo not given) | - | - | 27.6 | - | -
C=CC[C@]1(O)C(=O)N(c2ccccc2)c2ccccc21 | . | . | . | . | -
O=C(CN1CCCC1)Nc1ccc(F)cc1 | - | - | - | - | -
C/C(=C/c1c[n+](Cc2ccc3c(c2)OCO3)c(N)[nH]1)Cn1[nH]c(=O)n(-c2ccccc2)c1=O | . | . | . | . | -
COc1cc(/C=N/NC(=O)c2cccc(N3CCCC3=O)c2)ccc1O | 40 | - | - | - | -
CCOCCCn1c(=NC(=O)c2cccnc2)c(C(=O)OCC)cc2c(=O)n3ccccc3nc21 | - | - | 145 | - | -
Cc1cc(OCC(=O)NCc2ccccn2)c2c(C)c(C)c(=O)oc2c1 | - | - | 120 | - | -
COc1cc(C2C(C#N)=C(N)Oc3c2c(-c2ccccc2)nn3-c2ccccc2)cc(OC)c1OC (stereo not given) | - | - | - | 69.6 | -
Nc1nnc(/C=C/c2cccc([N+](=O)[O-])c2)s1 | 44 | - | - | . | -
CC1=CC(c2ccc(Cl)cc2)n2nc(N3C(=O)CCC3=O)nc2N1 (stereo not given) | - | - | 167 | - | .
O=C(COC(=O)c1ccc([N+](=O)[O-])s1)NCCc1ccccc1 | - | - | - | . | .
CCCCOCCCn1c(N)c(C(=O)OCCOC)c2nc3ccccc3nc21 | - | - | 134 | - | -
SMILES | GDH-TPI inh | Mtb bLac sens | FBA Mtb inh | RecA splice inh | CCHF vOTU inh
CC(C)(C)OC(=O)NCCC(=O)N/N=C/c1ccc2ncccc2c1 | - | - | - | - | -
N#Cc1c(-c2ccc(Cl)cc2)c2c([nH]c1=O)-c1ccccc1OC2 | - | - | 183.8 | - | -
CC1(C)CCCN(C(=O)c2coc(=O)c(Br)c2)C1 | - | . | 51 | - | -
COc1ccc(C2=CC(=O)C[C@H](c3ccc(OC)c(OC)c3)C2)cc1 | - | - | - | . | -
N#Cc1cc2c(=O)n3ccccc3nc2n(CCCn2ccnc2)c1=N | - | - | - | - | -
COC(=O)C1=C(C)N(Cc2cccc(C(F)(F)F)c2)C(=NCC2CC2)NC1c1ccccc1 (stereo not given) | . | . | . | . | -
CCOC(=O)c1cc2c(=O)n3ccccc3nc2n(Cc2ccc(Cl)cc2)c1=N | - | . | - | . | -
O=C(c1ccccn1)N(Cc1cc2ccccc2[nH]c1=O)C1CCCCC1 | - | - | + | - | -
COc1ccccc1-c1coc2c(CN3CCN(CCO)CC3)c(O)ccc2c1=O | - | - | 151.9 | - | -
CC(C)Cc1[nH]c(=O)c(C#N)c2c1COC(C)(C)C2 | 31 | - | - | - | -
O=S1(=O)c2c(NCc3ccco3)cccc2Oc2ccccc2CN1Cc1cn(Cc2ccc(Cl)cc2)nn1 | . | . | . | . | -
COC(=O)c1c(C#N)c(N)nc2c1CCC2 | - | - | 130 | - | -
O=C(O)c1ccc(N/N=C/c2cccc(F)c2)cc1 | 37 | - | - | - | -
O=C(CCl)Nc1sccc1C(=O)c1ccccc1 | - | - | - | 56.6 | -
COc1ccc(-c2noc(C3CCCN(C(=O)Nc4ccc(Cl)cc4)C3)n2)cc1 (stereo not given) | . | . | . | . | -
